Reference: PubChem BioAssay (Tox21)
Inconclusive results are not listed. A number with no mark means an inactive call. Calls of active or inactive are those of the source. Calls come from the whole dose curve.
% is set by controls: 0 for no effect and ±100 for the full control effect.

Assay: qHTS assay to identify small molecule agonists of the endoplasmic reticulum stress response signaling pathway - cell viability counter screen (AID 1159517); note: nearly all actives have a fitted effect of over 50% in size
Settings: ESRE-bla HeLa viability, CellTiter-Glo luminescence, 5 h; series mostly up to 61 µM
Description: U.S. Tox21 Program National Center for Advancing Translational Sciences [NCATS] NIH Chemical Genomics Center [NCGC] U.S. Environmental Protection Agency [EPA] National Institutes of Environmental Health Sciences [NIEHS] National Toxicology Program [NTP] U.S. Food and Drug Administration [FDA] Tox21 Assay Overview: Endoplasmic Reticulum (ER) plays an important role in cellular signaling, protein folding/maturation, stress response, lipid biosynthesis, calcium storage and release etc. Under stress conditions, proteins in ER misfold or unfold, and leading to the expression of ER stress responsive genes. ER stress has been associated with a variety of pathophysiological conditions such as cancer, inflammation, neurodegenerative diseases, diabetes, ischemic heart disease etc. To identify the compounds that induce ER stress response, an ER stress reporter cell line, CellSensor ESRE-bla HeLa (Life Technologies, Carlsbad, CA) containing a beta-lactamase reporter gene under control of the Endoplasmic reticulum Stress Response Element (ESRE) was used to screen Tox21 10K compound library. The cytotoxicity of the Tox21 compound library against the ESRE-bla HeLa cell line was tested in parallel by measuring cell viability using the CellTiter-Glo assay in the same wells.
Tox21 Assay Protocol Summary: ESRE-bla HeLa cells were dispensed at 1,500 cells/6 uL of assay medium per well into black wall/clear-bottom 1536-well plates using a Multidrop Combi (ThermoFisher Scientific, Waltham, MA) dispenser. After the assay plates were incubated at 37 C and 5% CO2 for an overnight, 23 nL of compounds dissolved in DMSO, positive controls or DMSO only was transferred to the assay plate by a Pintool station (Kalypsys, San Diego, CA). The assay plates were incubated at 37 C and 5% CO2 for 5 hr. One uL of LiveBLAzer B/G FRET substrate (Life Technologies) was added using a FRD (Flying Reagent Dispenser, Aurora Discovery, San Diego, CA) and the plates were incubated at room temperature for 2 hr. Fluorescence intensity (405 nm excitation, 460 nm and 530 nm emissions) was measured using an Envision plate reader (PerkinElmer, Shelton, CT). For cytotoxicity, 4 ul/well of CellTiter-Glo reagent was added into the assay plates using an FRD. After 30 min incubation at room temperature, the luminescence intensity was measured using a ViewLux plate reader (PerkinElmer).
In the case of `CC(C)N1C(=O)c2ccccc2C1=O`, the outcome is reported as “inactive”.
In the case of `CC(C)c1ccc2oc3nc(N)c(C(=O)O)cc3c(=O)c2c1`, the outcome is reported as “inactive”.
For `CC(C)(O)C(=O)c1ccc(OCCO)cc1`, the outcome was “inactive”.
In the case of `COc1nc(C)nc(N)n1`, the outcome is reported as “inactive”.
In the case of `CCCCCCC(=O)OCC`, the outcome is reported as “inactive”.
For `C=C(C)C(=O)OCCCCCCCCCCCCCCCCCC`, the outcome was “inactive”.
In the case of `O=C(O)c1ccc[n+]([O-])c1`, the outcome is reported as “inactive”.
In the case of `CC(=O)c1ccc(C)cc1`, the outcome is reported as “inactive”.
With `COC(=O)CCCCCCCCC(=O)OC` the outcome was “inactive”.
With `COC(=O)C1=C(C)NC(C)=C(C(=O)OCC(C)=O)C1c1ccccc1[N+](=O)[O-]` (stereo not given) the outcome was “inactive”.
With `Cc1nc(-c2ccc(OCC(C)C)c(C#N)c2)sc1C(=O)O` the outcome was “inactive”.
In the case of `C[C@H](O)C(=O)Nc1c(I)c(C(=O)NC(CO)CO)c(I)c(C(=O)NC(CO)CO)c1I`, the outcome is reported as “inactive”.
With `Nc1[nH]c(=O)ncc1F` the outcome was “inactive”.
For `CC(C)(C)CC(C)(C)N`, the outcome was “inactive”.
In the case of `CCN(CC)C(=O)c1ccc(O)c(OC)c1`, the outcome is reported as “inactive”.
In the case of `CCCC(C)C(=O)O` (stereo not given), the outcome is reported as “inactive”.
For `CCCCN(CCO)CCO`, the outcome was “inactive”.
In the case of `C=CCOCC(O)CS(=O)(=O)O` (stereo not given), the outcome is reported as “inactive”.
In the case of `C=CCOc1nc(OCC=C)nc(OCC=C)n1`, the outcome is reported as “inactive”.
In the case of `NCC[C@H](O)C(=O)N[C@@H]1C[C@H](N)[C@@H](O[C@H]2O[C@H](CN)[C@@H](O)[C@H](O)[C@H]2O)[C@H](O)[C@H]1O[C@H]1O[C@H](CO)[C@@H](O)[C@H](N)[C@H]1O`, the activity change, negative = cytotoxicity is reported as 6.85% [at 0.628 µM].
For `CCN1CCN(c2cc3c(cc2F)c(=O)c(C(=O)O)cn3C2CC2)CC1`, the outcome was “inactive”.
For `C=CC(=O)OCCCCCC`, the outcome was “inactive”.
With `C1=C\CC/C=C\CC/C=C\CC/1` the outcome was “inactive”.
For `C=C(C)C(=O)OCCC(C)OC(=O)C(=C)C` (stereo not given), the outcome was “inactive”.
With `NC(=O)Nc1nc2ccccc2[nH]1` the outcome was “inactive”.
For `OCC(O)[C@@H](O)[C@H](O)[C@H](O)CO[C@H]1O[C@H](CO)[C@@H](O)[C@H](O)[C@H]1O` (stereo not given in full), the outcome was “inactive”.
In the case of `Cc1c(F)cc2c(=O)c(C(=O)O)cn3c2c1CCC3C` (stereo not given), the outcome is reported as “inactive”.
In the case of `CN(C)CCOC(c1ccc(Cl)cc1)c1ccccn1` (stereo not given), the outcome is reported as “inactive”.
With `N#CC1(O)CCCCC1` the outcome was “inactive”.
In the case of `OCCCCCCO`, the outcome is reported as “inactive”.
In the case of `CSc1nc(NC2CC2)nc(NC(C)(C)C)n1`, the outcome is reported as “inactive”.
For `CCCCc1ccc(N)cc1`, the outcome was “inactive”.
With `N#CCN(CC#N)CCN(CC#N)CC#N` the outcome was “inactive”.
For `CC12CCC(CC1=O)C2(C)C` (stereo not given), the outcome was “inactive”.
With `NCCNC(=O)c1ccc(Cl)cn1` the outcome was “inactive”.
With `C=C(C)[C@H]1CC=C(C)CC1` the outcome was “inactive”.
In the case of `CCCC(=O)O[C@]1(C(=O)CCl)[C@@H](C)C[C@H]2[C@@H]3CCC4=CC(=O)C=C[C@]4(C)[C@@]3(F)C(=O)C[C@@]21C`, the outcome is reported as “inactive”.
In the case of `CC(C)(C)OC(=O)N1C[C@@H](F)C[C@H]1C(=O)O`, the outcome is reported as “inactive”.
With `COc1cc(C)cc(O)c1` the outcome was “inactive”.
In the case of `Cc1ccccc1Br`, the outcome is reported as “inactive”.
